# ATXN viability: Viability Counterscreen for Primary qHTS for Inhibitors of ATXN expression; 400,000 tested, 0.49% active; Potency, µM (series often up to 56.7 µM), usual class: cytotoxic; S2 cells (HEK-293 line with an ATXN2-luciferase reporter) viability, CellTiter-Fluor protease fluorescence, 24 h; AID 651635, 2014; note: potency is the fitted concentration of half-maximal effect; nearly all actives have a fitted effect of over 40% in size
# a7 integrin act: qHTS for Activators of Integrin-Mediated Alleviation for Muscular Dystrophy | alpha7betagal myoblasts, beta-gal FDG fluorescence, 48 h | 350,000 tested, 0.064% active | Potency, µM (series often up to 38.3 µM), for the others: top-dose activation, most hits filed as activators;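 note: potency is the fitted concentration of half-maximal effect; 100% = response of the positive control SU9516; nearly all actives have a fitted effect of over 60% in size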
#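 Alpha7betagal+/- myoblasts (passage 13) were plated 16-24 hr, then exposed to compounds (1:260 dilution of DMSO stock) for 48 hours at 37C. After MPER lysis, β-galactosidase reporter activity was read as FDG fluorescence (ex 480/em 540) after 30 minutes.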
# D3 ag: qHTS of D3 Dopamine Receptor Agonist: qHTS. max activation, %. D3R DiscoveRx beta-arrestin cells, luminescence, 90 min. AID 652048, 2013. 410,000 tested, 0.58% active. D(3) dopamine receptor (Homo sapiens), P35462; in the data active = max activation above about 30%; note: 0% is about no effect
# Target sequence (P35462 whole entry, looked up): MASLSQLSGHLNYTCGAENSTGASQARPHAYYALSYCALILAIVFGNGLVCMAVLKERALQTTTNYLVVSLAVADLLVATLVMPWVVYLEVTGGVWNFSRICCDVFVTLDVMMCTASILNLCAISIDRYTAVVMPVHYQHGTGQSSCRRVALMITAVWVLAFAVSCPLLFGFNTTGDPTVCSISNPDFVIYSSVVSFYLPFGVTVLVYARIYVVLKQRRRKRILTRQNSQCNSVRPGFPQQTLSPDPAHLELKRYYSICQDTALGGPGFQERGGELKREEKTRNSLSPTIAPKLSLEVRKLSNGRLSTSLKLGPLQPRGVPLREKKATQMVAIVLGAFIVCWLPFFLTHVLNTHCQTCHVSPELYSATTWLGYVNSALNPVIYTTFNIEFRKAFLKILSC
#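 Cells at 1500/well, incubated overnight, then treated with pinned compounds (dopamine as control) for 90 min at 37 degrees C. DiscoveRx reagent added for 30 - 60 minutes at room temperature; luminescence read.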
# ATXN2 expr inh: Primary qHTS for Inhibitors of ATXN expression; AID 1745845, 2022; Potency, µM (highest dose often 57 µM), for the others: at the highest dose activity change, negative = inhibition, most hits filed as inhibitors; 360,000 tested, 0.72% active; HEK-293 ATXN2-luciferase reporter, luminescence, 24 h; note: potency is the fitted concentration of half-maximal effect; % is set by controls: 0 for no effect and ±100 for the full control effect; nearly all actives have a fitted effect of over 55% in size
#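 ATXN2-luciferase reporter cells (luciferase flanked by upstream and downstream ATXN2 gene portions) were treated 24 h at 37 °C with compounds at up to 57 uM. SteadyGlo luminescence gave expression; GF-AFC fluorescence gave viability.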
# IL-1B inflam inh: qHTS for Inhibitors of Inflammasome Signaling: IL-1-beta AlphaLISA Primary Screen | THP-1 LPS/ATP IL-1B secretion, AlphaLISA, 16 h; hits give low values | activity change, % at 57.5 µM | 360,000 tested, 4.7% active | AID 743279, 2014; in the data active = activity change below about -50%; inconclusive = mostly about -30% to -49%; note: % is set by controls: 0 for no effect and ±100 for the full control effect
#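 Secreted IL-1B measured by AlphaLISA bead assay after 16 h compound exposure of THP-1 cells; compounds (final up to 57.5 uM) added 1 h before LPS (250 ng/mL) and ATP (1.25 mM) stimulation; lower signal means less secretion.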
# DRD3 antagonist: qHTS of D3 Dopamine Receptor Antagonist: qHTS; D(3) dopamine receptor (Homo sapiens), P35462; D3R cells, DiscoveRx beta-arrestin luminescence, antagonist mode; hits give low values; max response, negative = inhibition, %; 360,000 tested, 2.5% active; in the data active = max response below about -50%; inconclusive = no clear call, values can overlap the other calls; note: % is set by controls: 0 for no effect and ±100 for the full control effect
#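 Cells expressing the human receptor were seeded at 1500 cells/well, incubated overnight at 37 degrees C in 5% CO2, then exposed to library compounds with dopamine controls for 90 minutes at 37 degrees C before luminescent detection.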
# * marks the source's active call; other numbers are inactive results; i = inactive; ? = inconclusive; · = no result given; ! = not active in a repeat; [ ] = another dose, or the depositor's remark. Shown are actives, neighbours in structure and some others; about 7% of the full set was active somewhere. Unless noted, calls come from the whole dose curve; as a rule, active = well fitted curve in the direction sought with a large enough effect; inconclusive = small, poorly fitted or top-dose-only effect, or another doubt; inactive = no such curve, though single readings can be large; an effect the other way counts as inactive or inconclusive.
SMILES,ATXN viability,a7 integrin act,D3 ag,ATXN2 expr inh,IL-1B inflam inh,DRD3 antagonist
C=CCn1c(O)c(C=NCCCn2ccnc2)c(=O)[nH]c1=O,i,-34%,-1,-4%,33,1
COc1ccccc1CN1CCN(Cc2ccc(Cl)cc2)CC1,i,-22%,-15,-1%,-3,-96*
CCC1(CC)C(=O)NC(=O)NC1=O,i,·,-6,-5%,·,·
COc1cc(CNCCc2c[nH]c3ccccc23)cc(OC)c1OC,?,-29%,-1,·,?,3
Cc1ccc([C@H]2C[C@@H](O)[C@H](n3cc(COC(=O)c4ccccc4)nn3)CN2CC2CCCCC2)cc1,i,19%,0,0%,29,7
CN(C)c1ccc(-[n+]2c(-c3ccccc3)cc(-c3ccccc3)cc2-c2ccccc2)cc1,?,-59%,-9,?,-92*,-7
CN1C2CCC1CC(OC(=O)c1ccc(Cl)cc1)C2 (centres undefined),i,-39%,-13,-14%,-8,?
O=C1Nc2ccccc2Oc2ccccc21,i,-21%,7,·,?,15
CCOC(=O)c1cccc(-[n+]2c(-c3ccccc3)cc(-c3ccccc3)cc2-c2ccccc2)c1,?,-31%,1,-34%,-67*,-18
Cc1cccc(N2CCc3c2nc2ccccc2c3N)c1,?,-23%,-11,6%,-91*!,?
COC(=O)c1sc2nc(SCc3cccc(F)c3)n(N)c(=O)c2c1C,?,10%,12,0%,8,10
O=[N+]([O-])c1cccc(CN2CCN(Cc3ccc(Br)cc3)CC2)c1,i,0%,-7,-28%,-25,-102*
CCOc1ccc(CN(CCc2ccc3c(c2)OCO3)Cc2ccc(OC)c(Br)c2)cc1,·,·,-9,·,·,·
CCCCc1ccc(NC2=NCCCS2)cc1,?,-54%,-7,-15%,-21,1
COc1ccc(CN2CCCC(C(=O)c3ccc(Cl)cc3)C2)c(OC)c1 (centres undefined),i,-48%,-11,-23%,-68*,-60*
C=CCn1c(O)c(C(=O)CCCCCC)c(=O)[nH]c1=O,i,25%,3,-4%,33,-12
O=C(Cc1ccccc1)N1CCN(Cc2ccc(Cl)cc2)CC1,?,11%,-11,?,7,2
COc1ccc(C(O)(c2ccccc2)c2ccncc2)cc1 (centres undefined),i,-31%,-2,1%,15,33
CCN(CC)P(=S)(c1c(C)nc2ccccn12)c1c(C)nc2ccccn12,i,-32%,-10,-35%,32,-16
CCN1CCN(S(=O)(=O)c2ccc(Cl)nc2)CC1,i,1%,-11,1%,-18,-10
COc1ccc(C=C2C(=O)NC(=S)NC2=O)cc1,i,-10%,9,3%,0,-10
CC(C)(C)c1ccc(S(=O)(=O)N2CC3CC(C2)c2cccc(=O)n2C3)cc1 (centres undefined),i,11%,1,-10%,12,-7
COc1ccc(-c2nc(CN3C(=O)CN=C(c4ccccc4)c4ccccc43)c(C)o2)cc1,?,·,12,?,·,·
Nc1ccc(CCN2CCN(c3cccc(C(F)(F)F)c3)CC2)cc1,i,·,-64,-38%,-10,-109*
COc1ccc(CN2CCN(c3ccccc3)CC2)c(C)c1C,i,-8%,1,-9%,16,-75*
SMILES,ATXN viability,a7 integrin act,D3 ag,ATXN2 expr inh,IL-1B inflam inh,DRD3 antagonist
CC1(C)COC(Nc2cccc(Cl)c2)=N1,i,14%,14,9%,0,-55*
CN1C(=O)CN=C(c2ccc[nH]2)c2cc(Cl)ccc21 (tested in a mixture with another compound),?,-10%,1,·,-1,0
Cc1cc(C)n2nc(C)[n+](C)c2n1,i,8%,1,3%,22,0
COc1ccc(O)c(CN2CCCC(C(=O)c3sccc3C)C2)c1 (centres undefined),i,1%,-14,-27%,-9,?
O=c1cc(-c2ccc(O)c(O)c2)oc2cc(O)cc(O)c12,?,-23%,43*,25%,0,55
Fc1ccc(Cn2nnnc2C(c2ccc(F)cc2)N2CC=C(c3ccc(F)cc3)CC2)cc1 (centres undefined),i,2%,-3,-22%,0,5
O=C1NC(=S)NC(=O)C1=Cc1ccc(OCc2ccccc2)cc1,i,-14%,-5,12%,-15,-21
Cn1cnnc1Sc1cc(N2CCNCC2)ccc1[N+](=O)[O-],i,-2%,0,-12%,-8,2
CN1CCN(C(=O)COc2ccc3ccccc3c2)CC1,i,16%,-11,16%,16,-18
COc1cc(C[C@H](C)N)c(OC)cc1C,?,·,-20,·,·,·
CC1CCCC(C)N1/N=C/c1c[nH]c2ccc(Br)cc12 (centres undefined),i,-50%,-14,-36%,-93*,-76*
Oc1cc2c(cc1CN1CCN(c3ccccc3)CC1)CCC2,i,-19%,-2,-17%,18,-7
O=C1NC(=S)NC(=O)C1=Cc1cccc2cc3ccccc3cc12,i,-8%,-5,·,-99*,-19
Cn1cnc([N+](=O)[O-])c1Sc1ccc([N+](=O)[O-])cc1,?,0%,8,8%,-101*,0
CN1C2CCC1/C(=C/c1ccccn1)C(=O)/C2=C\c1ccccn1,?,-36%,-20,?,-101*,-70*
C[C@H]1C=CC(=O)O[C@H]1c1ccccc1,?,-23%,-12,?,-105*,-19
CCOC(=O)CNC(=O)N1Cc2ccc(Br)cc2-n2nncc2C1,i,·,0,8%,9,-3
O=C1/C(=C/c2ccccc2)C[C@@]2(O)[C@H]3Cc4ccc(O)c5c4[C@@]2(CCN3CC2CC2)C1O5 (some centres undefined),7.1µM*,·,-45,3.5µM*,-108*,-4
Cc1ccc(C(O)(c2ccc(C)c(C)c2)C2CN3CCC2CC3)cc1C (centres undefined),?,-72%,-6,?,-86*,-4
